# From paper PMC5540273 (PLoS ONE, 2017)
# Where two headings read alike, the source gives them in different places.
# What was measured:
# [1] = system: FYN; settings: concentration: 1 μM, replicates: in singlicate; n = 1
# [2] = system: GAK; settings: concentration: 1 μM, replicates: in singlicate; n = 1
# [3] = system: T1, GCN2(Kin.Dom.2,S808G); settings: concentration: 1 μM, replicates: in singlicate; n = 1
# T1 construct: gene EIF2AK4
# [4] = system: GRK1; settings: concentration: 1 μM, replicates: in singlicate; n = 1
# [5] = system: T2, GRK2; settings: concentration: 1 μM, replicates: in singlicate; n = 1
# T2 construct: gene ADRBK1
# [6] = system: T3, GRK3; settings: concentration: 1 μM, replicates: in singlicate; n = 1
# T3 construct: gene ADRBK2
# [7] = system: GRK4; settings: concentration: 1 μM, replicates: in singlicate; n = 1
# [8] = system: GRK7; settings: concentration: 1 μM, replicates: in singlicate; n = 1
# [9] = system: GSK3A; settings: concentration: 1 μM, replicates: in singlicate; n = 1
# [10] = system: GSK3B; settings: n = 1
# [11] = system: T4, HASPIN; settings: concentration: 1 μM, replicates: in singlicate; n = 1
# T4 construct: gene GSG2
# [12] = system: HCK; settings: concentration: 1 μM, replicates: in singlicate; n = 1
# [13] = system: HIPK1; settings: concentration: 1 μM, replicates: in singlicate; n = 1
# [14] = system: HIPK2; settings: concentration: 1 μM, replicates: in singlicate; n = 1
# [15] = system: HIPK3; settings: concentration: 1 μM, replicates: in singlicate; n = 1
# [16] = system: HIPK4; settings: concentration: 1 μM, replicates: in singlicate; n = 1
# [17] = system: HPK1; settings: concentration: 1 μM, replicates: in singlicate; n = 1
# [18] = system: HUNK; settings: concentration: 1 μM, replicates: in singlicate; n = 1
# [19] = system: ICK; settings: concentration: 1 μM, replicates: in singlicate; n = 1
# [20] = system: IGF1R; settings: concentration: 1 μM, replicates: in singlicate; n = 1
# [21] = concentration: 1 μM, replicates: in singlicate
# 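Also: KINOMEscan kinase panel screen.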
structure (smiles),measurement,setting,value
COc1ccc(NC(=O)c2ccoc2)cc1-c1ccc(C(=O)NCC2CC2)cc1 [GW810437],%Inh,[1],0%
same,%Inh,[2],0%
same,%Inh,[3],0%
same,%Inh,[4],24%
same,%Inh,[5],0%
same,%Inh,[6],0%
same,%Inh,[7],0%
same,%Inh,[8],0%
same,%Inh,[9],0%
same,%Inh,[10]; [21],26%
same,%Inh,[11],23%
same,%Inh,[12],26%
same,%Inh,[13],5%
same,%Inh,[14],18%
same,%Inh,[15],7%
same,%Inh,[16],6%
same,%Inh,[17],0%
same,%Inh,[18],31%
same,%Inh,[19],13%
same,%Inh,[20],0%
COc1ccc(C2=C(Nc3cccc(O)c3)C(=O)NC2=O)cc1 [SB-390766],%Inh,[1],34%
same,%Inh,[2],0%
same,%Inh,[3],61%
same,%Inh,[4],0%
same,%Inh,[5],0%
same,%Inh,[6],33%
same,%Inh,[7],0%
same,%Inh,[8],0%
same,%Inh,[9],41%
same,%Inh,[10]; 1 µM,35%
same,%Inh,[11],0%
same,%Inh,[12],41%
same,%Inh,[13],0%
same,%Inh,[14],2%
same,%Inh,[15],63%
same,%Inh,[16],93.5%
same,%Inh,[17],36%
same,%Inh,[18],0%
same,%Inh,[19],10%
same,%Inh,[20],0%
Cc1cccc(Nc2nc(NCCN)ncc2C(N)=O)c1 [GSK1292139],%Inh,[1],48%
same,%Inh,[2],65%
same,%Inh,[3],41%
same,%Inh,[4],0%
same,%Inh,[5],0%
same,%Inh,[6],0%
same,%Inh,[7],15%
same,%Inh,[8],0%
same,%Inh,[9],6%
same,%Inh,[10]; [21],11%
same,%Inh,[11],56%
same,%Inh,[12],25%
same,%Inh,[13],0%
same,%Inh,[14],0%
same,%Inh,[15],7%
same,%Inh,[16],0%
same,%Inh,[17],85%
same,%Inh,[18],0%
same,%Inh,[19],13%
same,%Inh,[20],0%
COc1cccc(-c2nc(-c3ccccc3)[nH]c2-c2ccncc2)c1 [SB-610250],%Inh,[1],24%
same,%Inh,[2],72%
same,%Inh,[3],1%
same,%Inh,[4],0%
same,%Inh,[5],0%
same,%Inh,[6],49%
same,%Inh,[7],0%
same,%Inh,[8],0%
same,%Inh,[9],0%
same,%Inh,[10]; [21],19%
same,%Inh,[11],66%
same,%Inh,[12],0%
same,%Inh,[13],0%
same,%Inh,[14],0%
same,%Inh,[15],15%
same,%Inh,[16],7%
same,%Inh,[17],43%
same,%Inh,[18],31%
same,%Inh,[19],3%
same,%Inh,[20],16%
CN(C)c1ncnc2nc[nH]c12 [SKF-31736],%Inh,[1],0%
same,%Inh,[2],0%
same,%Inh,[3],0%
same,%Inh,[4],43%
same,%Inh,[5],0%
same,%Inh,[6],0%
same,%Inh,[7],38%
same,%Inh,[8],0%
same,%Inh,[9],1%
same,%Inh,[10]; [21],28%
same,%Inh,[11],0%
same,%Inh,[12],3%
same,%Inh,[13],23%
same,%Inh,[14],12%
same,%Inh,[15],15%
same,%Inh,[16],0%
same,%Inh,[17],0%
same,%Inh,[18],0%
same,%Inh,[19],0%
same,%Inh,[20],0%
CS(=O)(=O)c1cccc(CNc2nc(Nc3ccc4c(c3)CCC(=O)N4)ncc2C(F)(F)F)c1,%Inh,[1],10%
same,%Inh,[2],16%
same,%Inh,[3],0%
same,%Inh,[4],24%
same,%Inh,[5],0%
same,%Inh,[6],0%
same,%Inh,[7],0%
same,%Inh,[8],0%
same,%Inh,[9],55%
same,%Inh,[10]; [21],0%
same,%Inh,[11],0%
same,%Inh,[12],0%
same,%Inh,[13],31%
same,%Inh,[14],3%
same,%Inh,[15],0%
same,%Inh,[16],22%
same,%Inh,[17],41%
same,%Inh,[18],0%
same,%Inh,[19],0%
same,%Inh,[20],5%
CN(c1ccc(NC(=O)Nc2cccc(Cl)c2)cc1)c1ccnc(N)n1.Cl [GW830707],%Inh,[1],10%
same,%Inh,[2],10%
same,%Inh,[3],0%
same,%Inh,[4],0%
same,%Inh,[5],0%
same,%Inh,[6],1%
same,%Inh,[7],0%
same,%Inh,[8],1%
same,%Inh,[9],17%
same,%Inh,[10]; [21],1%
same,%Inh,[11],32%
same,%Inh,[12],0%
same,%Inh,[13],0%
same,%Inh,[14],18%
same,%Inh,[15],0%
same,%Inh,[16],79%
same,%Inh,[17],0%
same,%Inh,[18],51%
same,%Inh,[19],7%
same,%Inh,[20],0%
Cc1cccc(Nc2nc(N[C@H]3CCCC[C@H]3N)ncc2C(N)=O)c1.Cl [GSK986310],%Inh,[1],52%
same,%Inh,[2],55%
same,%Inh,[3],72%
same,%Inh,[4],0%
same,%Inh,[5],0%
same,%Inh,[6],17%
same,%Inh,[7],6%
same,%Inh,[8],1%
same,%Inh,[9],24%
same,%Inh,[10]; [21],19%
same,%Inh,[11],18%
same,%Inh,[12],0%
same,%Inh,[13],0%
same,%Inh,[14],0%
same,%Inh,[15],21%
same,%Inh,[16],0%
same,%Inh,[17],79%
same,%Inh,[18],0%
same,%Inh,[19],16%
same,%Inh,[20],0%
